Results reported in PubChem BioAssay AID1159580 (chemical genetic matrix, 2015).
“And” between values parts separate entries of the source, which are not always exact repeats. Equal entries are not always repeated. In all, about 5,500 compounds went through this assay and about 2,000 (36%) were called active. Another 18% or so got no clear call; they are omitted. Cut-off read from the data, not from the text of the source: active = normalized growth mostly below about 0.91 (no sharp cut-off); inconclusive = no clear call, values can overlap the other calls; inactive = mostly above about 0.92. The list shows a part of the results.

Experiment: chemical genetic growth profiling, strain panel (AID 1159580);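 note: tested at 20 µM; growth read once vehicle control cultures reached saturation at 30 °C; 1 = growth at the plate median or of vehicle wells; lower values mean less growth of the strain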
Details: S. cerevisiae deletion strains, growth OD

Measured: normalized growth

NC[C@@H]1O[C@H](O[C@@H]2[C@@H](CO)OC(O[C@@H]3[C@@H](O)[C@H](N)C[C@H](N)[C@H]3OC3O[C@H](CN)[C@@H](O)[C@H](O)[C@H]3N)[C@@H]2O)[C@H](N)[C@@H](O)[C@@H]1O (some centres not stated)
inactive: locus YAL013W, strain DEP1, stronger effect = lower value 1 | locus YAL021C, strain ccr4, stronger effect = lower value 1.01 | locus YAL026C, strain drs2, stronger effect = lower value 1.02 | locus YAL030W, strain snc1, stronger effect = lower value 1.02 | locus YBL061C, strain skt5, stronger effect = lower value 1.03 | locus YBR009C, strain hhf1, stronger effect = lower value 1.03 | locus YBR021W, strain FUR4, stronger effect = lower value 0.966 | locus YBR023C, strain chs3, stronger effect = lower value 1.06 | locus YBR171W, strain sec66, stronger effect = lower value 1.04 | locus YBR229C, strain ROT2, stronger effect = lower value 1 | locus YBR231C, strain swc5, stronger effect = lower value 1.01 | locus YBR279W, strain paf1, stronger effect = lower value 1.01 | locus YCL011C, strain gbp2, stronger effect = lower value 1.03 | locus YCL016C, strain dcc1, stronger effect = lower value 1.05 | locus YCL029C, strain bik1, stronger effect = lower value 1.02 | locus YCL061C, strain MRC1, stronger effect = lower value 1.01 | locus YCL069W, strain vba3, stronger effect = lower value 1.02 | locus YCR088W, strain abp1, stronger effect = lower value 1.02 | locus YDL005C, strain med2, stronger effect = lower value 1.01 | locus YDL035C, strain GPR1, stronger effect = lower value 1.01 | locus YDL040C, strain nat1, stronger effect = lower value 1.02 | locus YDL074C, strain BRE1, stronger effect = lower value 1.01 | locus YDL101C, strain DUN1, stronger effect = lower value 1.01 | locus YDL134C, strain PPH21, stronger effect = lower value 1 | locus YDL185W, strain tfp1, stronger effect = lower value 1.01 | locus YDL192W, strain arf1, stronger effect = lower value 1.02 | locus YDR001C, strain nth1, stronger effect = lower value 1.02 | locus YDR069C, strain doa4, stronger effect = lower value 1.03 | locus YDR101C, strain arx1, stronger effect = lower value 1 | locus YDR137W, strain rgp1, stronger effect = lower value 1.06 | locus YDR150W, strain NUM1, stronger effect = lower value 1.01 | locus YDR159W, strain sac3, stronger effect = lower value 0.997 | locus YDR162C, strain NBP2, stronger effect = lower value 1.01 | locus YDR195W, strain ref2 1.01 | locus YDR297W, strain sur2, stronger effect = lower value 1.02 | locus YDR318W, strain mcm21, stronger effect = lower value 1.01 | locus YDR334W, strain swr1, stronger effect = lower value 1.02 | locus YDR335W, strain msn5, stronger effect = lower value 1.02 | locus YDR388W, stronger effect = lower value 1.01 | locus YDR392W, strain spt3, stronger effect = lower value 0.944 | locus YDR502C, strain sam2, stronger effect = lower value 1.03 | locus YEL003W, strain gim4, stronger effect = lower value 1.02 | locus YEL037C, strain rad23, stronger effect = lower value 1.03 | locus YEL061C, strain CIN8 (second series), stronger effect = lower value 1.03 | locus YEL061C, strain CIN8, stronger effect = lower value 1.01 | locus YER015W, strain faa2, stronger effect = lower value 1.03 | locus YER016W, strain bim1, stronger effect = lower value 1.02 | locus YER110C, stronger effect = lower value 1.01 | locus YER111C, strain swi4, stronger effect = lower value 1.02 | locus YER155C, strain BEM2 (second series), stronger effect = lower value 0.973 | locus YER155C, strain BEM2, stronger effect = lower value 1.01 | locus YER167W, strain BCK2, stronger effect = lower value 1.02 | locus YFR010W, strain ubp6, stronger effect = lower value 1.03 | locus YGL078C, strain dbp3, stronger effect = lower value 1.01 | locus YGL086W, strain mad1, stronger effect = lower value 1 | locus YGL167C, strain pmr1, stronger effect = lower value 1.03 | locus YGL173C, strain kem1, stronger effect = lower value 1.03 | locus YGL227W, strain vid30, stronger effect = lower value 1.03 | locus YGL240W, strain doc1, stronger effect = lower value 1 | locus YGL248W, strain PDE1, stronger effect = lower value 1.01 | locus YGL253W, strain hxk2, stronger effect = lower value 1.03 | locus YGR078C, strain PAC10, stronger effect = lower value 1.02 | locus YGR135W, strain pre9, stronger effect = lower value 1.07 | locus YGR229C, strain SMI1, stronger effect = lower value 1 | locus YGR252W, strain gcn5, stronger effect = lower value 0.957 | locus YHR013C, strain ard1, stronger effect = lower value 1.05 | locus YHR027C, strain rpn1, stronger effect = lower value 1.03 | locus YHR030C, strain SLT2, stronger effect = lower value 1.02 and 0.985 | locus YHR079C, strain IRE1 (second series), stronger effect = lower value 1.02 | locus YHR079C, strain IRE1, stronger effect = lower value 0.983 | locus YHR094C, strain hxt1, stronger effect = lower value 1.01 | locus YHR129C, strain ARP1, stronger effect = lower value 1 | locus YHR142W, strain chs7, stronger effect = lower value 1.05 | locus YHR200W, strain rpn10, stronger effect = lower value 1.03 | locus YIL066C, strain RNR3, stronger effect = lower value 1.03 | locus YIL073C, strain SPO22, stronger effect = lower value 1.07 | locus YIL125W, strain kgd1, stronger effect = lower value 1.02 | locus YIR030C, strain dcg1, stronger effect = lower value 1.01 | locus YJL092W, strain hpr5, stronger effect = lower value 1.03 | locus YJL095W, strain BCK1 (second series), stronger effect = lower value 1.03 | locus YJL095W, strain BCK1, stronger effect = lower value 1.02 and 0.991 | locus YJL115W, strain asf1, stronger effect = lower value 1.03 | locus YJL129C, strain trk1, stronger effect = lower value 1.06 | locus YJL134W, strain LCB3, stronger effect = lower value 0.993 | locus YJL154C, strain vps35, stronger effect = lower value 1.02 | locus YJL164C, strain tpk1, stronger effect = lower value 1.01 | locus YJL166W, strain qcr8, stronger effect = lower value 1.04 | locus YJL168C, strain set2, stronger effect = lower value 1.01 | locus YJL187C, strain SWE1 (second series), stronger effect = lower value 1.01 | locus YJL187C, strain SWE1, stronger effect = lower value 1.01 | locus YJR043C, strain POL32, stronger effect = lower value 1.01 | locus YJR066W, strain TOR1, stronger effect = lower value 0.929
